Granule exo inh = lytic granule exocytosis inhibition. inhibition, % at 10 µM. hit rate 0.66% among 360,000. AID 651702. TALL-104 LAMP-1 surface exposure, flow cytometry; cells stimulated with thapsigargin and PMA;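 active = inhibition above about 55%, limit read from the data; inconclusive = no clear call, values can overlap the other calls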
ABCB6 inh 2 = human ABCB6 transporter inhibition; Q9NP58; K562-ABCB6 porphyrin accumulation, flow cytometry, 1 h; active compounds read low; hit rate 0.19% among 360,000; fluorescence ratio to DMSO, % at 10 µM;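 active = fluorescence ratio to DMSO below 75%, the collection mean minus 3 SD; inconclusive = too few cells collected in the well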;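 note: signal is porphyrin accumulated inside mitochondria; 100% equals median channel fluorescence of DMSO control wells; lower ratio means ABCB6 inhibition with less porphyrin fluorescence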
Target sequence (Q9NP58 whole entry, looked up): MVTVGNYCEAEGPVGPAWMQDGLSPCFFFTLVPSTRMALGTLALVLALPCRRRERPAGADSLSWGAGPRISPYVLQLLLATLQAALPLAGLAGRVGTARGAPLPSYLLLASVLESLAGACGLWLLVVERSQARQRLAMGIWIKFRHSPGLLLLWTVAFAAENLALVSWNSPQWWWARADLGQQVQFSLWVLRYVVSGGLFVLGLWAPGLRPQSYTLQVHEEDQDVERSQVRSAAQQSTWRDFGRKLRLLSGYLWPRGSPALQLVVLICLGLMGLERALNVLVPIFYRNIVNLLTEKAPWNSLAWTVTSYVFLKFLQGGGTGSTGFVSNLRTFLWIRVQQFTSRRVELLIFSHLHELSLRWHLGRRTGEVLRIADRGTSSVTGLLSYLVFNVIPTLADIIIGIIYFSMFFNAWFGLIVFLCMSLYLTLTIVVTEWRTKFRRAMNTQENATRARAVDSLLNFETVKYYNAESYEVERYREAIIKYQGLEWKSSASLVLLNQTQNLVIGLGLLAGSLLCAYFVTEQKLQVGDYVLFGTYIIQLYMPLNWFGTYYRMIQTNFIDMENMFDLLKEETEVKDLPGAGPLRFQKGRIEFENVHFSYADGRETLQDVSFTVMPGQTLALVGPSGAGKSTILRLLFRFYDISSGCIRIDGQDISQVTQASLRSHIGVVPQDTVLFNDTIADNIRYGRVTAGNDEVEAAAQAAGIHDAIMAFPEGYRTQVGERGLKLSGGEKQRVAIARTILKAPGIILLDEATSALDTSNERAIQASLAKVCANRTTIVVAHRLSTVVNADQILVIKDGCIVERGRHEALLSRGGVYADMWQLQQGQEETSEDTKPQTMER
PG9 binder = PG9 antibody binding by small molecule; inhibition, % at 6.7 µM; AID 624416; TR-FRET gp120-PG9 antibody binding; hit rate 0.43% among 360,000; in the data active = inhibition above about 8.5%
rCAG RNA binder = r(CAG) repeat RNA binding; TO-PRO-1 dye displacement fluorescence; inhibition, % at 3 µM; hit rate 1.3% among 370,000;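 active = inhibition above the plate cutoff, the mean of all test compounds on that plate plus 3 SD, cut at about 35% in these data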;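 note: 0% = DMSO alone and 100% = 100 µM mitoxantrone as full dye displacement; higher means more dye released from RNA so lower well fluorescence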
rCAG binder conf = r(CAG) RNA repeat binding, confirmation; shares compounds with rCAG RNA binder; TO-PRO-1 dye displacement fluorescence; hit rate 70% among 4,300; AID 652065; inhibition, % at 3 µM;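 active = inhibition above a per-plate cutoff, the mean inhibition of sample wells plus 3 SD, cut at about 35% in these data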;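 note: loss of TO-PRO-1 fluorescence as compound displaces dye from 1x1 AA loop RNA; 0% = DMSO only wells and 100% = 100 µM mitoxantrone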
DNA CAG counter = DNA CAG dye complex inhibition counter-screen; d(CAG) DNA oligo TO-PRO-1 dye displacement, fluorescence; hit rate 94% among 4,300; inhibition, % at 3 µM; AID 652068; shares compounds with rCAG RNA binder;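 active = inhibition above its plate's cutoff, the mean test-well inhibition plus 3 SD, cut at about 4.8% in these data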;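 note: 0% = DNA dye mix with DMSO and 100% = 100 µM mitoxantrone; hits displace the dye from DNA and so lower well fluorescence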
Active calls of the source: *; ? = inconclusive; . = not tested or not shown. The list is not random: actives were taken first. Their share in the collection is about 2.5%.

SMILES	Granule exo inh	ABCB6 inh 2	PG9 binder	rCAG RNA binder	rCAG binder conf	DNA CAG counter
Cc1ccc(-c2cc(C(=O)Nc3ccc(S(=O)(=O)Nc4onc(C)c4C)cc3)[nH]n2)c(O)c1	-2	96	-1	84*	78*	44*
O=c1ccc2ccc(O[C@@H]3O[C@H](CO[C@@H]4OC[C@](O)(CO)[C@H]4O)[C@@H](O)[C@H](O)[C@H]3O)cc2o1	7	95	0	11	.	.
Cc1ccc(S(=O)(=O)N/N=C/c2ccc(OS(=O)(=O)c3ccc(C)c([N+](=O)[O-])c3)cc2)cc1	1	98	-3	35*	50*	15*
COc1cc2c(C(=O)O)c(C)n(-c3ccccc3)c2c2ccccc12	3	90	0	36*	22	6.1*
CCOC(=O)CNC(=O)CSc1nc(-c2ccc(OC)cc2)ns1	-3	97	1	-2	.	.
C[C@@H]1CN([C@@H](C)CO)C(=O)CCCn2cc(nn2)CO[C@H]1CN(C)C(=O)Nc1cccc2ccccc12	.	.	0	2	.	.
COc1cc([N+](=O)[O-])ccc1NC(=S)NNC(=O)CCC(=O)Nc1ccccc1Cl	4	94	-2	64*	49*	14*
CCC(C(=O)O)n1nnc(-c2ccc(-c3ccc(OC)cc3)cc2)n1 (stereo unspecified)	-2	103	-1	48*	36*	10*
COc1cc(C2C(C#N)=C(N)Oc3c2ccc2ccccc32)ccc1OCC(=O)Nc1ccc(C)cc1 (stereo unspecified)	-6	103	-2	38*	17	13*
Cc1ccc(NC(=S)NNC(=O)CSc2nc3sc4c(c3c(=O)n2-c2ccccc2)CCCC4)cc1	.	.	.	52*	59*	22*
CS(=O)(=O)NNC(=O)Cn1nnc(-c2cc(C(F)(F)F)cc(C(F)(F)F)c2)n1	-6	97	-1	5	.	.
COc1ccc(/C=N/NC(=O)CCN2CCN(c3ccccc3)CC2)c(OC)c1OC	-1	96	0	-7	.	.
CC(=O)c1ccc(OCCCC(=O)N2CCN(S(=O)(=O)c3ccc(C(C)C)cc3)CC2)cc1	-3	97	-2	-7	.	.
O=C(NC1CCCCC1)c1nc(-c2c(F)cccc2F)oc1-c1ccccc1	-2	.	1	2	.	.
CCC(OC(=O)c1ccco1)C(=O)NCc1ccc2c(c1)OCO2 (stereo unspecified)	-9	101	-1	-2	.	.
O=C(O)c1cccc(N/N=C(\N=Nc2ccccc2)c2ccccc2)c1	29	113	-3	38*	53*	17*
O=C(COC(=O)c1cccc(Br)c1)NCC1CCCO1 (stereo unspecified)	-6	104	1	1	.	.
Cc1cc(NS(=O)(=O)c2ccc(NC(=O)C(C)Oc3ccccc3Cl)cc2)no1 (stereo unspecified)	7	95	2	36*	19	3
O=C(O)c1cccc(Nc2nc(-c3ccccc3)nc3ccccc23)c1	-2	103	-1	49*	34	7.6*
CCOC(=O)/C(C#N)=C\c1cc(C)n(-c2ccccc2)c1C	21	104	-2	1	.	.
Cc1ccc(-n2c(SCC(=O)NCC3CCCO3)nc3ccccc3c2=O)cc1C (stereo unspecified)	11	104	0	-1	.	.
Nc1c(C=C2C=CC(=O)C=C2)c(=O)nc2snc(SCc3ccccc3)n12	7	99	0	52*	50*	16*
CC(NC(=O)c1ccc(F)cc1Cl)C1CC2CCC1C2 (stereo unspecified)	-1	95	2	-1	.	.
CCOC(=O)c1cc(C#N)c(SCC(=O)c2cc(C#N)c(SC)nc2C)[nH]c1=O	0	102	-1	10	.	.
Cc1ccc2[nH]c(=O)c(CN(CCc3ccccc3)C(c3nnnn3Cc3ccco3)C(C)C)cc2c1 (stereo unspecified)	18	101	1	37*	12	8.1*
COCCn1c(SCC(=O)Nc2ccccc2)nc2c(oc3ccccc32)c1=O	-4	89	-1	3	.	.
FC(F)(F)Oc1cccc(Cn2ccc3ccc(-c4ccc5ccn(Cc6ccccc6)c5c4)cc32)c1	.	.	.	55*	14	8.9*
CCc1ccc(-c2csc3ncn(Cc4ccc(C(=O)O)cc4)c(=O)c23)cc1	-2	96	0	35*	29	7.7*
Cc1cc(=O)n(CCc2ccccc2)c(O)c1C#N	-1	99	0	64*	11	4.4*

Assay outcomes: PubChem, several laboratories
